Compound activity: PubChem BioAssay, National Center for Advancing Translational Sciences (NCATS)
The list is not random: actives were taken first. Their share in the collection is about 5.9%.
KB-3-1 tox = kills parental KB-3-1 adenocarcinoma cells; KB-3-1 viability, CellTiter-Glo ATP luminescence, 72 h; Potency, µM (titrated, usually from 46.1 µM), hits mostly cytotoxic; 400,000 tested, 1.4% active; note: % is set by controls: 0 for no effect and ±100 for the full control effect; nearly all actives have a fitted effect of over 60% in size
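72 h, 37 °C compound treatment of KB-3-1 parental cells; CellTiter-Glo added, 10 min, luminescence read. Data corrected against DMSO-only plates and normalized before curve fitting.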
KB-V1 cytotox = KB-V1 MDR subline cytotoxicity | KB-V1 MDR cells viability, CellTiter-Glo, 72 h | Potency, µM (doses to about 46.1 µM), usual class: cytotoxic | 400,000 tested, 3.4% active | AID 1347076; note: % is set by controls: 0 for no effect and ±100 for the full control effect; nearly all actives have a fitted effect of over 60% in size
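KB-V1, DMEM (no phenol red) + 10% FBS; cpd pin-transferred, titration series; 72 h, 37 degrees C; CellTiter-Glo, luminescence. Data normalized, curve-fit.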
HepG2 viability = HepG2 cytotoxicity, counter-screen for TGF-b inhibitors | 410,000 tested, 0.76% active | AID 588856 | Potency, µM (highest dose often 46.1 µM), for inactives: top-dose activity change, negative = cytotoxicity, actives largely listed as cytotoxic | HepG2 CAGA-GFP viability, ATP luminescence, 18 h
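HepG2 CAGA-GFP cells (1000/well, DMEM with 1% FBS) received compound, then TGF-beta at 500 pg/mL final, and were incubated 18 hours at 37 degrees C. Viability was read by CellTiter-Glo luminescence. Media-only wells were set as complete cell-killing and DMSO as no toxicity.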
ATXN viability = reduces viability in counter-screen for ATXN expression inhibitors; Potency, µM (series often up to 56.7 µM), hits mostly cytotoxic; 400,000 tested, 0.49% active; S2 cells (HEK-293 line with an ATXN2-luciferase reporter) viability, CellTiter-Fluor protease fluorescence, 24 h; note: nearly all actives have a fitted effect of over 40% in size
TGFb inhibitor = TGF-b pathway inhibition; Potency, µM (doses to about 46.1 µM), for inactives: at the highest dose activity, negative = inhibition, usual class: inhibitors; 410,000 tested, 1.2% active; HepG2 CAGA-GFP TGF-b/SMAD3 reporter, GFP fluorescence, 18 h; TGF-beta stimulated, 500 pg/mL final; note: % is set by controls: 0 for no effect and ±100 for the full control effect; nearly all actives have a fitted effect of over 65% in size
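GFP signal (ex488/em500-530) from TGF-beta-stimulated HEPG2 CAGA-GFP cells, 500 pg/mL final, 18 h at 37 degrees C in DMEM plus 1% FBS, normalized to unstimulated and DMSO-stimulated controls.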
ATXN2 expr inh = ATXN2 expression inhibition. HEK-293 ATXN2-luciferase reporter, luminescence, 24 h. Potency, µM (top dose mostly 57 µM), for the others: at the highest dose activity change, negative = inhibition, usual class: inhibitors. 360,000 tested, 0.72% active; note: % is set by controls: 0 for no effect and ±100 for the full control effect; nearly all actives have a fitted effect of over 55% in size
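qHTS (up to 57 uM final) was run with 24 h compound exposure of reporter cells at 37 °C. Each well was multiplexed: SteadyGlo luminescence measured ATXN2-luciferase expression after a fluorogenic Gly-Phe-AFC viability readout (25 uM final).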
* marks the source's active call; other numbers are inactive results; i = inactive; ? = inconclusive; nt = no result shown; [ ] = remark or other dose. Calls come from the whole dose curve; as a rule, active = well fitted curve in the direction sought with a large enough effect; inconclusive = small, poorly fitted or top-dose-only effect, or another doubt; inactive = no such curve, though single readings can be large; an effect the other way counts as inactive or inconclusive. Potency is the fitted concentration of half-maximal effect.

SMILES | KB-3-1 tox | KB-V1 cytotox | HepG2 viability | ATXN viability | TGFb inhibitor | ATXN2 expr inh
Cn1cc(-c2ccc3nnc(Sc4ccc5ncccc5c4)n3n2)cn1 | nt | nt | nt | nt | nt | -17%
CCOc1ccc(N=Nc2c(=O)[nH]n3c(=O)cc(C)[nH]c23)cc1 | 23µM* | ? | -33% | i | 4% | -6%
CC(=O)Nc1ccc(C(=O)N/N=C/c2cc(Br)cc(Br)c2O)cc1 | i | i | -112% | i | ? | 25µM*
COc1ccc(O)c(C(=O)N2CCC3(CC2)c2ccccc2[C@@H](NC(=O)c2ccccn2)[C@@H]3OC)c1 | nt | nt | nt | i | nt | nt
Cc1ccc(S(=O)(=O)N2CCN(Cc3cc(Br)ccc3O)CC2)cc1 | i | i | 1% | i | 10µM* | -27%
O=C(NCC1Cc2cccc(-c3cnccn3)c2O1)c1ccc(F)c(Cl)c1 (centres undefined) | nt | nt | nt | i | nt | nt
O=C(Oc1c(CN2CCOCC2)cc(Cl)c2cccnc12)c1ccccc1F | 18µM* | ? | -53% | nt | ? | ?
CCn1c(C(=O)N2CCC(C(=O)NCCc3ccc(OC)cc3OC)CC2)cc2sccc21 | i | i | -28% | nt | ? | nt
CN1CCN(c2ccc(-c3cc(NC=O)c4ncc(-c5ccccc5)n4c3)cc2)CC1 | i | 23µM* | -20% | ? | ? | ?
Cc1cc(C)c(C#N)c(SCC(=O)c2ccccc2)n1 | i | i | -9% | nt | 10µM* | -10%
Cc1ccc(NC(=O)c2c(C)oc3ccc(O)c(CN4CCCC4)c23)c(C)c1 | i | i | 0% | i | 10% | -18%
O=C(CNC(=S)N(Cc1ccccc1)Cc1ccccc1F)NCc1ccccc1 | i | ? | -21% | ? | ? | -29%
Cc1c(C(=O)NCc2ccc3c(c2)OCCO3)sc(=O)n1Cc1cccc(C(F)(F)F)c1 | ? | 7.3µM* | -11% | i | -14% | -36%
COc1ccc(-c2nnc3ccc(SC)nn23)cc1 | i | 15µM* | 0% | ? | -16% | -12%
Cc1sc2ncn(CC(=O)NCC(=O)N(C)C3CCCCC3)c(=O)c2c1C | i | 23µM* | -22% | i | -5% | -9%
COc1ccc(Cl)cc1NC(=S)NCCc1c[nH]c2ccccc12 | 21µM* | ? | -57% | i | -4% | ?
COc1ccc(-n2nc3ccc(NC(=O)c4cccc(OCCC(C)C)c4)cc3n2)cc1 | ? | ? | -2% | i | -21% | 0%
N#CC1=C(N)Oc2cc(N)ccc2C1C1CCCCC1 (centres undefined) | 5.8µM* | ? | -8% | i | -13% | -14%
CCCCCCCCCCCCOCCO | nt | nt | nt | i | nt | 15%
O=C(Nc1ccc(N2CCCC2)cc1)c1cccc(-c2cc3ccccc3oc2=O)c1 | i | i | 4% | i | ? | 0%
Cc1ccc(-c2[nH]n3c(=O)c4c(nc3c2C)CCCC4)cc1 | i | i | -17% | nt | -18% | nt
CCOc1ccccc1NC(=O)n1ncc2cc(Cl)ccc21 | i | i | 0% | i | 2% | 14%
CN(Cc1cccc(F)c1)C(=O)c1cccc(S(=O)(=O)N2CCN(Cc3ccccc3)CC2)c1 | ? | ? | -6% | i | -41% | -10%
COc1cc(OC)c(OC)cc1CN1CCCC(c2[nH]ncc2-c2cccc(C(F)(F)F)c2)C1 (centres undefined) | nt | nt | nt | i | nt | nt
COc1cc2c(cc1OC)C(C)N(C(=O)c1c(-c3ccccc3)noc1C)CC2 (centres undefined) | ? | 21µM* | -18% | i | -8% | nt
SMILES | KB-3-1 tox | KB-V1 cytotox | HepG2 viability | ATXN viability | TGFb inhibitor | ATXN2 expr inh
Cc1cccc(CN2CCCC(C(=O)Nc3ccc(-c4cscn4)cc3)C2)c1 (centres undefined) | 16µM* | ? | -3% | i | -4% | -5%
Cc1c(C(=O)N(Cc2ccco2)Cc2cccs2)oc2ccccc12 | i | 16µM* | -6% | ? | -13% | -3%
COC(=O)C1CCN(c2nc(CN(C)C3CCOC3)nc3cc(OC)c(OC)cc23)CC1 (centres undefined) | nt | nt | nt | i | nt | nt
CCCC(=O)N1CCC1(C)C(=O)NS(=O)(=O)c1cc2c(cc1C)CCCS2(=O)=O (centres undefined) | i | i | -36% | i | -24% | 5%
Cc1cc(N2CCCC2)c(F)cc1/C=C\[N+](=O)[O-] | ? | ? | -44% | nt | 11µM* | 1%[11.3 µM]
O=C(Nc1ccccc1N1CCCC1)c1ccc(Cl)c(S(=O)(=O)N2CCOCC2)c1 | i | 15µM* | -12% | i | -29% | -2%
CCc1ccc(NC(=O)CSc2nc3c([nH]c4ccccc43)c(=O)n2C)cc1 | nt | nt | -3% | nt | -8% | nt
COc1cccc(C(=O)N2CCC(N3CCN(Cc4ccc(F)cc4)C(=O)C3=O)CC2)c1 | i | i | 2% | i | -9% | 2%
CNC(=O)[C@@H]1C[C@@H](NCc2cccc(Oc3ccccc3)c2)CN1C(C)C | nt | nt | nt | i | nt | nt
C[C@@H](NC(=O)[C@@H]1CCCN1C(=O)[C@@H]1CCCN1)c1ccccc1 | i | i | nt | i | nt | 14%
COc1ccc(OC)c(S(=O)(=O)NC(=O)C2(C)CCN2C(=O)C2(c3ccc(Cl)cc3)CC2)c1 (centres undefined) | i | i | -26% | i | -1% | 0%
C/C(=N/Nc1nc(-c2ccccc2)cc(-c2ccc(F)cc2)n1)c1cccc(N)c1 | ? | 5.2µM* | -48% | i | ? | -16%
O=C1c2cccc(NCCNCCO)c2C(=O)c2cccc(NCCNCCO)c21 | ? | i | -12% | 18µM* | ? | 4.5µM*
CCOC(=O)N1CCN(/C=C(\C#N)c2nc3ccccc3s2)CC1 | i | 23µM* | -18% | i | 82% | 13%
COc1ccc(-c2noc(-c3ccc(NCc4cccnc4)c([N+](=O)[O-])c3)n2)cc1OC | i | i | -7% | i | ? | 5%
COc1ccc(-c2c(C)nn3c(N4CCCCCC4)cc(C)nc23)cc1OC | 18µM* | ? | -25% | ? | ? | ?
COc1cc(S(=O)(=O)Nc2cccc(C)c2)ccc1NC(=O)c1cccnc1 | ? | 21µM* | -28% | i | -4% | -3%
